# Assay results reported in publication PMC7862700, “An all-to-all approach to the identification of sequence-specific readers for epigenetic DNA modifications on cytosine”.
# Legend:
# Test in all cases: DAPPL (digital affinity profiling via proximity ligation, sequencing); 10 mM Tris-HCl pH 7.5, 50 mM NaCl, 1 mM DTT, 4% glycerol, room temperature, 30 min; GST-TFs on glutathione beads, 16-mer random dsDNA library, 0.1% formaldehyde crosslink after washing; high values mean tight binding
# FLI1 = target: T1, FLI1 (Homo sapiens, UniProt Q01543 1-452); conditions: protein: recombinant; tags: N-terminal GST; dsDNA, one strand shown
# T1 sequence: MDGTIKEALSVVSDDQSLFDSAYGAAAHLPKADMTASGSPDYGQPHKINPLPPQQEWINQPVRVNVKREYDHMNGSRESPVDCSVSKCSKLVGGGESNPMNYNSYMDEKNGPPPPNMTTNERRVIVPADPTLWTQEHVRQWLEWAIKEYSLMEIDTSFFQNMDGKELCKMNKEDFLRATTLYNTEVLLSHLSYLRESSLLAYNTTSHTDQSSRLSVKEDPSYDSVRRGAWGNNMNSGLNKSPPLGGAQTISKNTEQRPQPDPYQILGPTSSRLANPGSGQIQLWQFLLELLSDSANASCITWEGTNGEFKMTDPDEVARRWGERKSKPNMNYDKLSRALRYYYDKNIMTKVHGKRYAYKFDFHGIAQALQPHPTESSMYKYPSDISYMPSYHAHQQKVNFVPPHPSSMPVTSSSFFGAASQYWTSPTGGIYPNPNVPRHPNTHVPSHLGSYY
# Method in brief: (§1)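 Binding signal is given per hexamer as its read frequency for a factor divided by its frequency in the tag-only sample. GST-fused human transcription factors were expressed in yeast, captured on glutathione beads, barcoded with DNA and pooled with that sample, then incubated with 200 nmole of a 16-mer random double-stranded DNA library in Tris/NaCl/DTT/glycerol buffer for 30 min at room temperature. The pools were then washed, crosslinked, proximity-ligated, amplified by PCR and sequenced on an Illumina NextSeq500.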
# ELK1 = target: T2, ELK1 (Homo sapiens, UniProt P19419 1-428); conditions: protein: recombinant; tags: N-terminal GST; dsDNA, one strand shown
# T2 sequence: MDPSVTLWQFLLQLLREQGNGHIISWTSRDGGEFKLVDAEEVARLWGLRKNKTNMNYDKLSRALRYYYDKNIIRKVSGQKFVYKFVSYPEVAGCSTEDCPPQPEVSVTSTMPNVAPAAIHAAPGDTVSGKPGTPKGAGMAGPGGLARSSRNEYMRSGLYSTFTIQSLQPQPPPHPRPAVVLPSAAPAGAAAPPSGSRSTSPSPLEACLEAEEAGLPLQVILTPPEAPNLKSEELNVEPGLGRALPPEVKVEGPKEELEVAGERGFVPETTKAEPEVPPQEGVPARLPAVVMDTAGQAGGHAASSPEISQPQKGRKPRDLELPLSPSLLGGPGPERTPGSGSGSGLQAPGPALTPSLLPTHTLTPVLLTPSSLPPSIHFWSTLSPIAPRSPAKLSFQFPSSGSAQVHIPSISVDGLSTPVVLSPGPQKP
# Method in brief: as §1
# GABPA = target: T3, GABPA (Homo sapiens, UniProt Q06546 1-454); conditions: protein: recombinant; tags: N-terminal GST; dsDNA, one strand shown
# T3 sequence: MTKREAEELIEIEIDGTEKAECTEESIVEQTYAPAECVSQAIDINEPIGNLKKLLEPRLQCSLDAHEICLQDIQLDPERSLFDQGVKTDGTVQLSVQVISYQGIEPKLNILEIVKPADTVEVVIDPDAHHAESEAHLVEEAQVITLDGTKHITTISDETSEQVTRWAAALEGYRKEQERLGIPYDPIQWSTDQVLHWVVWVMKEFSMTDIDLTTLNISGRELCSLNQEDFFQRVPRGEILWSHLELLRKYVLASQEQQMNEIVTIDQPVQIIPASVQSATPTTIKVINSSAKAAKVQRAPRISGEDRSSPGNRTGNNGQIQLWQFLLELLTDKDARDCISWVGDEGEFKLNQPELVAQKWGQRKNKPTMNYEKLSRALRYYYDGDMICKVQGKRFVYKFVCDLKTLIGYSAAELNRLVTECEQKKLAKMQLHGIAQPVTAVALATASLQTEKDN
# Method in brief: as §1
# ERG = target: T4, ERG (Homo sapiens, UniProt P11308 1-479); conditions: protein: recombinant; tags: N-terminal GST; dsDNA, one strand shown
# T4 sequence: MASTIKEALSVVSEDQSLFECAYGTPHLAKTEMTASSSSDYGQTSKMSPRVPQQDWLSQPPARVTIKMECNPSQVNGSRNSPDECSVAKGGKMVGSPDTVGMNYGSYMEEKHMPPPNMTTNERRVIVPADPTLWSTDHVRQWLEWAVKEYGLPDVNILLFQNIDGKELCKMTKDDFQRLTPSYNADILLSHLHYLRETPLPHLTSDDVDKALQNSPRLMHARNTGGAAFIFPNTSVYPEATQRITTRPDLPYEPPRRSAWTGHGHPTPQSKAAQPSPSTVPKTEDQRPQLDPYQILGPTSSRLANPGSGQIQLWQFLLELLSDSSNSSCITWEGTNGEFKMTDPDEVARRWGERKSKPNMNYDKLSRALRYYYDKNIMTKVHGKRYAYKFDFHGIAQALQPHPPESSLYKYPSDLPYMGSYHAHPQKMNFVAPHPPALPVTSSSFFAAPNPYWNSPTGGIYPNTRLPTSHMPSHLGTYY
# Method in brief: as §1
# ELF1 = ELF1 (Homo sapiens, UniProt P32519 1-619); conditions: protein: recombinant; tags: N-terminal GST; dsDNA, one strand shown
# ELF1, sequence (P32519 whole entry): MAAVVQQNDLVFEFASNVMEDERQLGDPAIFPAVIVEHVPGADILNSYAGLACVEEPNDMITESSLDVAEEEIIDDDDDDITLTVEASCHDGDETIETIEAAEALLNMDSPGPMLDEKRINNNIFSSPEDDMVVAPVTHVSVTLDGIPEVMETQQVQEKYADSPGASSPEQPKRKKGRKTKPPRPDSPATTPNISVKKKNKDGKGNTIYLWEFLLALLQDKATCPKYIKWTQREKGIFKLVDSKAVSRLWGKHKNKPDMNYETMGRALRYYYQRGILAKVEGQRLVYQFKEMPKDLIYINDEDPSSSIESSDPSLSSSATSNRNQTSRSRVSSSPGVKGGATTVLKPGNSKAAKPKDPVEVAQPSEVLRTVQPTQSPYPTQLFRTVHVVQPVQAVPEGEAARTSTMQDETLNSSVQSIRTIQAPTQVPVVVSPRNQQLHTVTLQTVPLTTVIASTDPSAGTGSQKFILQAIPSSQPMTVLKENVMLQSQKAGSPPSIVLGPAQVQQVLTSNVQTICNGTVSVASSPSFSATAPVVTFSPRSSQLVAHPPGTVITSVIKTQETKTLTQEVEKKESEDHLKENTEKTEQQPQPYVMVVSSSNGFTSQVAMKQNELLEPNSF
# Method in brief: as §1
# EHF = target: T5, EHF (Homo sapiens, UniProt Q9NZC4 1-300); conditions: protein: recombinant; tags: N-terminal GST; dsDNA, one strand shown
# T5 sequence: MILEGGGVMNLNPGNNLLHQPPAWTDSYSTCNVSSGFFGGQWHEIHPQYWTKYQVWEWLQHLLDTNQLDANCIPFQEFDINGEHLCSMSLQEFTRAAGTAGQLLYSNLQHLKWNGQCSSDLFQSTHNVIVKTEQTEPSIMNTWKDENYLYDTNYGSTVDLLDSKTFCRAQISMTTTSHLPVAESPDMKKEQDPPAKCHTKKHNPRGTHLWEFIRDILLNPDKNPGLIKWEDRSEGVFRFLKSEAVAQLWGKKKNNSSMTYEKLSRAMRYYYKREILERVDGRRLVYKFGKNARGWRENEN
# Method in brief: as §1
# SPI1 = SPI1 (Homo sapiens, UniProt P17947 1-270); conditions: protein: recombinant; tags: N-terminal GST; dsDNA, one strand shown
# Method in brief: as §1
# SPIB = SPIB (Homo sapiens, UniProt Q01892 1-262); conditions: protein: recombinant; tags: N-terminal GST; dsDNA, one strand shown
# SPIB, sequence (Q01892 whole entry): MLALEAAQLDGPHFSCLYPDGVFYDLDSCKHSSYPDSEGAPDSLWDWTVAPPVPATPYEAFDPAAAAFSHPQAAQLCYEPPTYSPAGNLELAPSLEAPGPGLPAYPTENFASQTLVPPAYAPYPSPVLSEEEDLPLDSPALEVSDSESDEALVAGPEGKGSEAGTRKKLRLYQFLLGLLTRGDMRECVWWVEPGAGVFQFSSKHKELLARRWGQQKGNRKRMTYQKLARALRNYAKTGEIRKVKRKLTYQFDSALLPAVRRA
# Method in brief: as §1
# ELK3 = target: T6, ELK3 (Homo sapiens, UniProt P41970 1-407); conditions: protein: recombinant; tags: N-terminal GST; dsDNA, one strand shown
# T6 sequence: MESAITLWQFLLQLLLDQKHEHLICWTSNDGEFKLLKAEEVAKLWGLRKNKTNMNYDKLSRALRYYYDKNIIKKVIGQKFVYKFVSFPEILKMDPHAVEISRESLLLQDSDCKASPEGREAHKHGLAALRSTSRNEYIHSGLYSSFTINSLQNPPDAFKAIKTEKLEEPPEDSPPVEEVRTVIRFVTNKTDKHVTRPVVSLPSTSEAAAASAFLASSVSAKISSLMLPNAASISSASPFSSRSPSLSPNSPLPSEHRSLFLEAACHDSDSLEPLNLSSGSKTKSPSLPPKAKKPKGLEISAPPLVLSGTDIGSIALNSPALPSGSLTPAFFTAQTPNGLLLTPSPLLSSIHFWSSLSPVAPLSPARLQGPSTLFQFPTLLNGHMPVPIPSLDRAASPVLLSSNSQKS
# Method in brief: as §1
# FEV = target: T7, FEV (Homo sapiens, UniProt Q99581 1-238); conditions: protein: recombinant; tags: N-terminal GST; dsDNA, one strand shown
# T7 sequence: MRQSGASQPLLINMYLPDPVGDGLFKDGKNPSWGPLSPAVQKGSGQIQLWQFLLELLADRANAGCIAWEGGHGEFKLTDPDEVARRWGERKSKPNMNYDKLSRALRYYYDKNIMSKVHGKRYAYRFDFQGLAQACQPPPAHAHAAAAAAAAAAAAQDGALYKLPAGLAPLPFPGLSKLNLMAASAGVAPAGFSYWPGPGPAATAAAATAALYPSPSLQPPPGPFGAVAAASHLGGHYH
# Method in brief: as §1
# ETV5 = ETV5 (Homo sapiens, UniProt P41161 1-510); conditions: protein: recombinant; tags: N-terminal GST; dsDNA, one strand shown
# ETV5, sequence (P41161 whole entry): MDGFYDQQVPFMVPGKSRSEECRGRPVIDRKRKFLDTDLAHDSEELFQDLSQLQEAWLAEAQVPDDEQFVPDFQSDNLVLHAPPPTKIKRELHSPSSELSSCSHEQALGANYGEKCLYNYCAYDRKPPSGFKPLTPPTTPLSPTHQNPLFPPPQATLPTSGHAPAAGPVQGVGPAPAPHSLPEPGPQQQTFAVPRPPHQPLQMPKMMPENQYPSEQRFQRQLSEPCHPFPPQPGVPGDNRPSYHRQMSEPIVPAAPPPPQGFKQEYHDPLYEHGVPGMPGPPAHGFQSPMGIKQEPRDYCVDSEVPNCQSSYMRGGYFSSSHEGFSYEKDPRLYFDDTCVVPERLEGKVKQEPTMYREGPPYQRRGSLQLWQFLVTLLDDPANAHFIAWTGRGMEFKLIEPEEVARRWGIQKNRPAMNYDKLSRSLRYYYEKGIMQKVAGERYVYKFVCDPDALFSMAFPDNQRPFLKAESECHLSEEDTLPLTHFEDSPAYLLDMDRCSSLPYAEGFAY
# Method in brief: as §1
# HSF1 = HSF1 (Homo sapiens, UniProt Q00613 1-529); conditions: protein: recombinant; tags: N-terminal GST; chain copies: 3; dsDNA, one strand shown
# HSF1, sequence (Q00613 whole entry): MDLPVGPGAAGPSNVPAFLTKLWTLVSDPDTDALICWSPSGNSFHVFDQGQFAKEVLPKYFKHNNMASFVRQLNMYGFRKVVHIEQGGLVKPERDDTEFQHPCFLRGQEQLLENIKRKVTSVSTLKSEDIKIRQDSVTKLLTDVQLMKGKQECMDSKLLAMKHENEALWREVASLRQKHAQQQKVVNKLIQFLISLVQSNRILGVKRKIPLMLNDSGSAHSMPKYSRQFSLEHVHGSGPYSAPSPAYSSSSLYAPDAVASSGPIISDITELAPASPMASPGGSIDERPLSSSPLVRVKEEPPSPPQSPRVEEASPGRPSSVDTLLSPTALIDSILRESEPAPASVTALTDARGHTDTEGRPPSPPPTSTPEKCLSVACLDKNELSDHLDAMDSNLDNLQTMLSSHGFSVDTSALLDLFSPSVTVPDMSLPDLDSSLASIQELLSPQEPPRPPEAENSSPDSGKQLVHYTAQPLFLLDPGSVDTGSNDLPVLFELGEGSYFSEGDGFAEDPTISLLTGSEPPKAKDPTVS
# Method in brief: as §1
# SPIC = target: T8, SPIC (Homo sapiens, UniProt Q8N5J4 1-248); conditions: protein: recombinant; tags: N-terminal GST; dsDNA, one strand shown
# T8 sequence: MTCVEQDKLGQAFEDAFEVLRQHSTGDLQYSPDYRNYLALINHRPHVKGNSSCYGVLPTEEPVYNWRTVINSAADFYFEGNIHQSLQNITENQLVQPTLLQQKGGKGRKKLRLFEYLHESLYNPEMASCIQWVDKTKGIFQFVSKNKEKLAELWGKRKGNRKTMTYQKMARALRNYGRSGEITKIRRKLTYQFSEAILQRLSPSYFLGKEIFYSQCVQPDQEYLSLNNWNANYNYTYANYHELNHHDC
# Method in brief: as §1
# ELF4 = ELF4 (Homo sapiens, UniProt Q99607 1-663); conditions: protein: recombinant; tags: N-terminal GST; dsDNA, one strand shown
# ELF4, sequence (Q99607 whole entry): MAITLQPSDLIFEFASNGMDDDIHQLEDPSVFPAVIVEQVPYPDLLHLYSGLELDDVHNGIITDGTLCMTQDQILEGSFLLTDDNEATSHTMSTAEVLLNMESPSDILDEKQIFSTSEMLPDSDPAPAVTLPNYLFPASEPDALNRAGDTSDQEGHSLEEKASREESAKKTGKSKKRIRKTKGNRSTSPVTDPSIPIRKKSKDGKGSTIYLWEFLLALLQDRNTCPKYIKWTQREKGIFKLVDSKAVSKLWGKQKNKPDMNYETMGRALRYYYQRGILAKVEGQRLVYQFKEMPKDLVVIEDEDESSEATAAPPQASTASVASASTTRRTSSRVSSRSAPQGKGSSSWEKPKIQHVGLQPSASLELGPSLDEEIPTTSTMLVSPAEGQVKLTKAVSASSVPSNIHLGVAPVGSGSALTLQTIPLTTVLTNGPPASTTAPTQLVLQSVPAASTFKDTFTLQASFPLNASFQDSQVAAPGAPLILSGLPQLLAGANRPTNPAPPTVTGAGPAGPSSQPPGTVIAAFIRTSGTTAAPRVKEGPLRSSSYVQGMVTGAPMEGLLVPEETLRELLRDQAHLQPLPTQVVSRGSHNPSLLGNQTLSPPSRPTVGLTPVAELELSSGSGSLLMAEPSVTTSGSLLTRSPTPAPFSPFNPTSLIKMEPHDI
# Method in brief: as §1
# ELK4 = target: T9, ELK4 (Homo sapiens, UniProt P28324-2 1-405); conditions: protein: recombinant; tags: N-terminal GST; dsDNA, one strand shown
# T9 sequence: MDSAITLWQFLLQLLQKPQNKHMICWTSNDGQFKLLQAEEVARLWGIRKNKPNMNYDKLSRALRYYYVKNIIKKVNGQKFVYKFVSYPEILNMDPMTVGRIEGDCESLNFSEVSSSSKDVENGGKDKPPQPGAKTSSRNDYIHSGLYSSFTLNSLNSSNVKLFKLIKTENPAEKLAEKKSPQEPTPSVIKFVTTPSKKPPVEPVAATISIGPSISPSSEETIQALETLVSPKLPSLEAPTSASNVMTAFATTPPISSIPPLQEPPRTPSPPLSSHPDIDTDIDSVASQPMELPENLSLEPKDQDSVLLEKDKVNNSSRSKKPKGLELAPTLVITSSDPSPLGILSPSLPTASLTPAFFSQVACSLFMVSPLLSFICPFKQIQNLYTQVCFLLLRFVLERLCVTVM
# Method in brief: as §1
# ETV2 = target: T10, ETV2 (Homo sapiens, UniProt O00321 1-342); conditions: protein: recombinant; tags: N-terminal GST; dsDNA, one strand shown
# T10 sequence: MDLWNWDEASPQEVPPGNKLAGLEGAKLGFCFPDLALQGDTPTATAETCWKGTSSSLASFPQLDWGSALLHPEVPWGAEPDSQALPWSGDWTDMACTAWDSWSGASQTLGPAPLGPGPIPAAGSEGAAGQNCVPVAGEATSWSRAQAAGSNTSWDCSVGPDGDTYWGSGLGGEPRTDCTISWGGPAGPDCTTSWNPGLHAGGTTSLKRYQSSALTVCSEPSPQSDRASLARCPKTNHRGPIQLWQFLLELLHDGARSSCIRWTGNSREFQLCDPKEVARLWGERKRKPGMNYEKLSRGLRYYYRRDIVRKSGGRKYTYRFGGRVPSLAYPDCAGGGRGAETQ
# Method in brief: as §1
# ELF3 = target: T11, ELF3 (Homo sapiens, UniProt P78545 1-371); conditions: protein: recombinant; tags: N-terminal GST; dsDNA, one strand shown
# T11 sequence: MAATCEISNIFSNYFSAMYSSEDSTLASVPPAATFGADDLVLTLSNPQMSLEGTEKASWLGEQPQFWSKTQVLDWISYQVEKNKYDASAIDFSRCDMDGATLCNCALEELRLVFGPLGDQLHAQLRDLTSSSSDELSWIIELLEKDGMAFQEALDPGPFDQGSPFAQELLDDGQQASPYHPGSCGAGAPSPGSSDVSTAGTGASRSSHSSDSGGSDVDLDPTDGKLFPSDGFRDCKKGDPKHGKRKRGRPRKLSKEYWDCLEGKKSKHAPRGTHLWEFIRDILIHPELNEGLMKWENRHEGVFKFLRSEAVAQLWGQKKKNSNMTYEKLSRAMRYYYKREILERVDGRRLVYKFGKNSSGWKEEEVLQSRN
# Method in brief: as §1
# CRX = CRX (Homo sapiens, UniProt O43186 1-299); conditions: protein: recombinant; tags: N-terminal GST; dsDNA, one strand shown
# CRX, sequence (O43186 whole entry): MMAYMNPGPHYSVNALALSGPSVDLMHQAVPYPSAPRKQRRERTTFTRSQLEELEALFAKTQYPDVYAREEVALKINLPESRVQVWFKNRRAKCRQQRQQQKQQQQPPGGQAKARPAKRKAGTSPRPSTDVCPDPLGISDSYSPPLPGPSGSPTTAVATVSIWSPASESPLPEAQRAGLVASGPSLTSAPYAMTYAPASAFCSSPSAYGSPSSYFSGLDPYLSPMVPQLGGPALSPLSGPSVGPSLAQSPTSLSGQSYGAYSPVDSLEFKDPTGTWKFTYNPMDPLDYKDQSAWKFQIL
# Method in brief: as §1
# ETV1 = ETV1 (Homo sapiens, UniProt P50549 1-477); conditions: protein: recombinant; tags: N-terminal GST; dsDNA, one strand shown
# ETV1, sequence (P50549 whole entry): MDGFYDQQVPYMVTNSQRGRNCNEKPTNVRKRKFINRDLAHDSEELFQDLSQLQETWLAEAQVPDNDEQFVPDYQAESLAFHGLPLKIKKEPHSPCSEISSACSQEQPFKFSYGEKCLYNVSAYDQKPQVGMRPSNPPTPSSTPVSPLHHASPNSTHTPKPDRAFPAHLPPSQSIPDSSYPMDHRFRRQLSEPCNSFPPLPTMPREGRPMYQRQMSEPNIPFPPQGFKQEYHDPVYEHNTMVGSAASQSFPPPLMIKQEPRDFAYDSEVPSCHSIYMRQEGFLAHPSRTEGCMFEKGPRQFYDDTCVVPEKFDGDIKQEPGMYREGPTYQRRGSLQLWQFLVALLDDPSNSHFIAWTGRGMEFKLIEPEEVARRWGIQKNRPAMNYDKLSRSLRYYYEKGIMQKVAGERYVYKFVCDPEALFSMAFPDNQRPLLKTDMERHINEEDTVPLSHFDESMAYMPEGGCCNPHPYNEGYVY
# Method in brief: as §1
sequence,measurement,setting,value
TTCAAG,binding signal,FLI1,"1.22 fold enrichment (6-mer frequency, TF over GST control)"
same,binding signal,ELK1,"1.22 fold enrichment (6-mer frequency, TF over GST control)"
same,binding signal,GABPA,"1.25 fold enrichment (6-mer frequency, TF over GST control)"
same,binding signal,ERG,"1.24 fold enrichment (6-mer frequency, TF over GST control)"
same,binding signal,ELF1,"1.28 fold enrichment (6-mer frequency, TF over GST control)"
same,binding signal,EHF,"1.3 fold enrichment (6-mer frequency, TF over GST control)"
same,binding signal,SPI1,"1.2 fold enrichment (6-mer frequency, TF over GST control)"
same,binding signal,SPIB,"1.29 fold enrichment (6-mer frequency, TF over GST control)"
same,binding signal,ELK3,"1.22 fold enrichment (6-mer frequency, TF over GST control)"
same,binding signal,FEV,"1.2 fold enrichment (6-mer frequency, TF over GST control)"
same,binding signal,ETV5,"1.23 fold enrichment (6-mer frequency, TF over GST control)"
same,binding signal,HSF1,"1.49 fold enrichment (6-mer frequency, TF over GST control)"
same,binding signal,SPIC,"1.24 fold enrichment (6-mer frequency, TF over GST control)"
same,binding signal,ELF4,"1.29 fold enrichment (6-mer frequency, TF over GST control)"
same,binding signal,ELK4,"1.32 fold enrichment (6-mer frequency, TF over GST control)"
same,binding signal,ETV2,"1.1 fold enrichment (6-mer frequency, TF over GST control)"
same,binding signal,ELF3,"1.23 fold enrichment (6-mer frequency, TF over GST control)"
same,binding signal,CRX,"1.18 fold enrichment (6-mer frequency, TF over GST control)"
same,binding signal,ETV1,"1.29 fold enrichment (6-mer frequency, TF over GST control)"
